High-throughput results deposited in PubChem by Broad Institute.
Sampled rows, rich in hits. Any-hit rate of the full collection: about 2.4%.
NSD2 inh: inhibitors of human histone methyltransferase NSD2 | NSD2 peptide methylation, AlphaScreen, 120 min | inhibition, % at 12.5 µM | 0.54% of 310,000 active | AID 743445
miR-122 sensor: blocks miR-122 activity in Huh7 sensor cells; Huh7 miR-122 Renilla luciferase sensor, 48 h; neutral wells = 0, positive control = 100; activation (reporter increase), % at 12.5 µM; 0.3% of 340,000 active; AID 602342;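 active = mean replicate activation score at least 90 and every replicate individually at or above 90; inconclusive = only one of the two criteria met; inactive = neither criterion met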;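 note: higher luciferase means less miR-122 activity so hits act as miR-122 inhibitors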
MITF act: increases MITF-driven TRPM1 promoter luciferase signal. activation, % at 12.5 µM. 0.75% of 300,000 active. SK-MEL-5 TRPM1-promoter luciferase, 24 h; % of positive control, neutral wells = 0;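 active = mean activation of at least 80% with every replicate also reaching 80%; inconclusive = mean reaches 80% but some replicate falls short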;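 note: 0% = neutral control wells and 100% = parthenolide positive control wells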
GSIS activator: primary screen for activators of insulin secretion dependent on glucose, INS-1E cells, GLuc reporter luminescence | 0.61% of 370,000 active | INS-1E GLuc reporter insulin secretion, 2-3 h | activation, % at 16.6 µM;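 active = lowest replicate activation of at least 40%, so every replicate reaches that level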;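 note: 0% = median of neutral control wells and 100% = median of IBMX positive control wells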
DYRK1A inh: inhibitors of rat Dyrk1A kinase; Q63470; ADP-Glo luminescence, NFATc1 peptide; inhibition, % at 12.5 µM; 0.43% of 310,000 active; AID 504441;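 note: plate controls were vehicle with enzyme for no effect and no enzyme for full effect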
Wnt bcat act: activates Wnt/beta-catenin signaling in a reporter cell assay | activator, plate reader | activation, % at 9.35 µM | 1.2% of 300,000 active | AID 743398; in the data active = activation above about 30%, passing the limit was not always enough; inconclusive = no clear call, values can overlap the other calls;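 note: 0% = neutral control wells and 100% = positive control wells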
Numbers without * were called inactive; [ ] = dose if it differs, or a comment. Cut-off read from the data, not from the text of the source, unless noted: active = inhibition above about 50%; inactive = the rest.

`COc1ccc(/C=N/Nc2ccccn2)cc1O` gave NSD2 inh 5, miR-122 sensor -9, MITF act 85*, DYRK1A inh 15 and Wnt bcat act 48*.
Screening O=C(Cc1c[nH]c2ccccc12)N[C@@H](Cc1c[nH]c2ccccc12)C(=O)O returned NSD2 inh 0, MITF act 4, GSIS activator 53*, DYRK1A inh 3 and Wnt bcat act 3.
COC(=O)c1scc(C)c1NC(=O)CC1NCCNC1=O (stereo not drawn) was read as NSD2 inh 1, miR-122 sensor -7, GSIS activator 60* and Wnt bcat act 2.
`Cc1nnsc1Sc1ccccn1` gave NSD2 inh -2, MITF act 8, GSIS activator 2 and DYRK1A inh -3.
Screening O=C(c1ccccn1)N1C[C@@H]2[C@H](c3ccccc31)[C@H](CO)N2C(=O)CC1CC1 returned miR-122 sensor 42[16.7 µM] and GSIS activator 3.
For COc1cc(Cl)ccc1OCc1cc(C(=O)NC(C)Cc2cnccn2)no1 (stereo not drawn) the results were NSD2 inh 4, miR-122 sensor 0, MITF act 88*, GSIS activator 12, DYRK1A inh -1 and Wnt bcat act 47*.
Screening CCCNC(=O)N1CCC2(CC1)CN(C(C)=O)[C@@H](CO)c1c2c2ccc(OC)cc2n1C returned GSIS activator 17.
For COc1ccc(C(CC(=O)c2ccc(O)cc2)S(=O)(=O)c2ccc(C)cc2)cc1 (stereo not drawn) the results were miR-122 sensor 2, MITF act 86*, GSIS activator -9, DYRK1A inh 7 and Wnt bcat act 20.
`O=C(Nc1ccnn1C1CCN(C2CCC2)CC1)c1ccccc1Cl` gave NSD2 inh 1, miR-122 sensor 12, MITF act -1, GSIS activator 64*, DYRK1A inh -6 and Wnt bcat act -2.
`COC(=O)[C@@H](NC(=O)NCCC1=CCCCC1)C(C)C` gave NSD2 inh 0, MITF act 1, GSIS activator -5, DYRK1A inh 1 and Wnt bcat act 65*.
`Cc1ccc(C2(C)NC(=O)N(CC(=O)Nc3ccc(-c4nc5ccc(C)cc5s4)cc3)C2=O)cc1` (stereo not drawn) gave MITF act 59, GSIS activator 44*, DYRK1A inh -2 and Wnt bcat act 38*.
COc1ccc(-c2cn(Cc3ccc(C)cc3)nn2)cc1 was read as miR-122 sensor 5, MITF act 86*, GSIS activator -1, DYRK1A inh 1 and Wnt bcat act 29.
CC1=C(c2ccccc2)[N+](=O)C2(CCCC2)N1[O-] was read as NSD2 inh -4, miR-122 sensor 1, MITF act 0, GSIS activator 11, DYRK1A inh 6 and Wnt bcat act 2.
Cc1ccc(S(=O)(=O)Nc2ccc3c(c2)C(=O)N([C@@H](C)CO)C[C@H](C)[C@@H](CN(C)C(=O)CCCN(C)C)OCCCC[C@H](C)O3)cc1 was read as miR-122 sensor -1[16.7 µM] and GSIS activator 20.
For C[C@@H]1CCCCO[C@@H](CN(C)C(=O)Nc2ccc(F)cc2)[C@@H](C)CN([C@H](C)CO)C(=O)c2cc(NS(C)(=O)=O)ccc2O1 the results were miR-122 sensor 4[16.7 µM] and GSIS activator 7.
`Fc1cccc2sc(Nc3nc4ccccc4s3)nc12` gave NSD2 inh -1, miR-122 sensor 5, MITF act 29, GSIS activator 11, DYRK1A inh 0 and Wnt bcat act 36*.
For CO[C@H](CN(C)C(=O)c1cnccn1)[C@@H](C)CN([C@H](C)CO)S(=O)(=O)c1ccc(C)cc1 the results were GSIS activator 8.
`O=S(=O)(Nc1ccc(C(O)(C(F)(F)F)C(F)(F)F)cc1)c1cccc2ccccc12` gave miR-122 sensor 102*, GSIS activator 63 and Wnt bcat act -1.
COCC(=O)N1CCC2(CC1)CN(Cc1cc(F)ccc1F)[C@H](CO)c1c2c2ccc(OC)cc2n1C was read as GSIS activator -7.
CC(C)CC(=O)Nc1nnc(SCC(=O)NC2CCCCC2)s1 was read as NSD2 inh 4, MITF act 4, GSIS activator 22, DYRK1A inh -1 and Wnt bcat act 0.
`CCOc1ccc(N(C)c2ccc(/C=C3/SC(=S)NC3=O)cc2)cc1` gave NSD2 inh 24, GSIS activator 7, DYRK1A inh -6 and Wnt bcat act 0.
Screening O=C(Cc1nnc(NC(=O)c2ccccc2)s1)N/N=C/c1ccc(O)cc1 returned NSD2 inh 1, miR-122 sensor 2, MITF act -10, GSIS activator -2, DYRK1A inh -4 and Wnt bcat act -2.
For c1csc(-c2nc(-c3ccc(-c4ccon4)s3)no2)c1 the results were NSD2 inh -5, MITF act 38, GSIS activator 16, DYRK1A inh 1 and Wnt bcat act 42*.
Screening COc1ccccc1NC(=O)CSc1nnc(-c2ccc(C)cc2)o1 returned NSD2 inh -2, miR-122 sensor 7, DYRK1A inh -5 and Wnt bcat act 58*.
Screening O=C(C[C@@H]1CC[C@@H](NS(=O)(=O)c2ccccc2)[C@@H](CO)O1)NCc1ccccc1F returned GSIS activator 2.
Screening COc1cc(OC)cc(C(=O)Oc2ccc(/C=N/Nc3nc4ccccc4s3)cc2OC)c1 returned NSD2 inh -2, miR-122 sensor -6, MITF act 0, GSIS activator -2, DYRK1A inh -2 and Wnt bcat act 41*.
`COCCNS(=O)(=O)c1ccc2c3c(cccc13)C(=O)N2C` gave NSD2 inh 0, miR-122 sensor 33, MITF act -7, GSIS activator 0, DYRK1A inh -2 and Wnt bcat act 0.
Screening Cc1cc2oc(=O)cc(COC(=O)c3n[nH]c4ccccc34)c2cc1C returned NSD2 inh 25, miR-122 sensor 3, MITF act 92*, GSIS activator 17 and DYRK1A inh 8.
Screening C[C@@H]1CN([C@@H](C)CO)C(=O)c2cc(C3=CCCC3)cnc2O[C@@H]1CN(C)C returned miR-122 sensor 3[16.7 µM] and GSIS activator 17.
Screening COC(=O)C[C@H]1CC[C@@H]2[C@H](COc3ccc(NS(=O)(=O)c4ccccc4Cl)cc3C(=O)N2C)O1 returned GSIS activator -4.
For O=S(=O)(Nc1ccc(C(O)(C(F)(F)F)C(F)(F)F)cc1)c1ccc(-c2ccccc2)s1 the results were NSD2 inh 17.
O=C(Cc1cccc2ccccc12)NC1CCCCCC1 was read as NSD2 inh -2.
`O=C(CSc1ccccn1)Nc1ccc(NC(=O)CSc2ccccn2)cc1` gave MITF act -8, GSIS activator -2 and DYRK1A inh 0.
